Source: the supplement of paper PMC13380429
Structures can show the parent of a compound that is named as a salt. Values without a mark were called inactive.

System: Vero E6 infected with SARS-CoV-2
Experiment: inhibition of SARS-CoV-2 cytopathic effect; higher = more antiviral protection, active = above 15
Conditions: 48 h

Row | SMILES | inhibition of SARS-CoV-2 cytopathic effect (1 nM) [%] | inhibition of SARS-CoV-2 cytopathic effect (8.33 nM) [%] | inhibition of SARS-CoV-2 cytopathic effect (100 nM) | inhibition of SARS-CoV-2 cytopathic effect (833.33 nM) [%] | inhibition of SARS-CoV-2 cytopathic effect (10000 nM)
1 | CCOc1ccc(/C=C2\NCCc3cc(OCC)c(OCC)cc32)cc1OCC [drotaverine] | 1.53 | 2.33 | -0.04% | 2.62 | 0.78%
2 | O=C(/C=C/c1cccnc1)NCCCCC1CCN(C(=O)c2ccccc2)CC1 | 3.22 | -5.64 | -20.3% | -24.1 | -24.5%
3 | Cn1c(=O)cc(N2CCC[C@@H](N)C2)n(Cc2cc(F)ccc2C#N)c1=O [trelagliptin] | -1.51 | 0.34 | 1.49% | -0.45 | 3.01%
4 | CN(C)CCc1c[nH]c2ccc(Cn3cncn3)cc12 [rizatriptan] | -0.4 | 0.07 | -1.66% | -0.7 | -1.6%
5 | CCSC(=N)N [EIT-hydrobromide] | 0.03 | -1.2 | -0.94% | -0.69 | -1.4%
6 | O=c1c(-c2ccc(O)cc2)coc2cc(O)ccc12 [daidzein] | 0.46 | 0.3 | 0.05% | -0.66 | -1.03%
7 | COc1ccc2c(O[C@@H]3C[C@H]4C(=O)N[C@]5(C(=O)NS(=O)(=O)C6CC6)C[C@H]5/C=C\CCCCN(C)C(=O)[C@@H]4C3)cc(-c3nc(C(C)C)cs3)nc2c1C [simeprevir] | -0.41 | 3.7 | 2.68% | -2.31 | 2.37%
8 | O=C1OC2(c3ccccc31)c1cc(I)c(O)c(I)c1Oc1c2cc(I)c(O)c1I [erythrosine] | -2.4 | -1.04 | -2.6% | -4.79 | -12.8%
9 | CC(=O)c1ccc2c(c1)N(CCCN1CCC(CCO)CC1)c1ccccc1S2 [piperacetazine] | 4.15 | 4.04 | 1.55% | 0.28 | 3.14%
10 | BrC1C(Br)C(Br)C(Br)C(Br)C1Br (stereo not given) [1,2,3,4,5,6-hexabromocyclohexane] | -2.03 | -1.15 | -1.07% | -1.96 | 9.07%
11 | OCCN1C[C@H](O)[C@@H](O)[C@H](O)[C@H]1CO [miglitol] | -4.01 | -3.41 | 52.1% (active) | -3.71 | -4.78%
12 | COc1ccc([C@@H]2CC(=O)c3c(O)cc(O[C@@H]4O[C@H](CO[C@@H]5O[C@@H](C)[C@H](O)[C@@H](O)[C@H]5O)[C@@H](O)[C@H](O)[C@H]4O)cc3O2)cc1O [hesperidin] | 1.23 | 2.76 | 0.86% | 0.15 | 1.25%
13 | CO[C@]12C[C@@H](COC(=O)c3cncc(Br)c3)CN(C)[C@@H]1Cc1cn(C)c3cccc2c13 [nicergoline] | 0.73 | -1.36 | -1.54% | 0.48 | -0.35%
14 | O=c1[nH]c(=O)n([C@H]2C[C@H](O)[C@@H](CO)O2)cc1/C=C/Br [brivudine] | 1.67 | 0.21 | 0.44% | -0.42 | -0.09%
15 | O=C(O)c1ccc(-c2c[nH]c3ncc(-c4ccccc4)cc23)cc1C1CCCC1 | 4.37 | 5.26 | 0.74% | 1.88 | -0.09%
16 | CC(C)CCN1c2nc(Nc3cc(F)c(O)c(F)c3)ncc2N(C)C(=O)[C@@H]1C | -1.15 | -2.75 | -6.09% | -0.02 | 8.71%
17 | Cc1cc(C)c2nc(-c3ccccn3)cc(C(=O)Nc3ccc(S(=O)(=O)Nc4onc(C)c4C)cc3)c2c1 | -1.1 | 1.15 | -0.62% | -9.3 | -3.05%
18 | Nc1c(Br)cc(Br)cc1CN[C@H]1CC[C@H](O)CC1 [ambroxol] | -4.07 | -1 | -0.99% | 1.23 | -1.75%
19 | C[C@@H]1COCCN1c1cc(=O)n2c(n1)N(Cc1cncc(Cl)c1)[C@H](C(F)(F)F)CC2 | -2.96 | 2.22 | -0.24% | 7.24 | 44.4% (active)
